This passage reports outcome and AC50 results from PubChem BioAssay (EPA / NIEHS).

The source made the active and inactive calls. How the source made its calls: active means hit-call score of the fitted dose curve at least 0.9, where 1 is the maximum; inactive means score below 0.9.

Experiment [1] is described as follows: ATG_PBREM_CIS: Attagene CIS-FACTORIAL HepG2 Assay for human Phenobarbital-responsive Enhancer Module (PBREM) (AID 2282955). The following applies: HepG2 PBREM cis-reporter, Attagene multiplexed transcription; actives raise or lower the signal. An outline of the steps:
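HepG2, transient MRTU transfection, 24 h dosing; RNA → oligo(dT) RT → PCR → 6-FAM extension → HpaI → CE. Bidirectional fit vs DMSO.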

Experiment [2] deals with Paired box protein Pax-6 (Homo sapiens) (UniProt P26367). Nature of the experiment: ATG_Pax6_CIS: Attagene CIS-FACTORIAL HepG2 Assay for human Paired Box 6 (PAX6) (AID 2282956). The following applies: HepG2 CIS-FACTORIAL PAX6 reporter transcription, RNA readout; actives raise or lower the signal. Summed up: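 HepG2 cells transiently transfected with multiplexed cis-promoter reporter units (endogenous TF activity) were dosed for 24 h. Reporter mRNA was quantified by RT-PCR, 6-FAM labeling, HpaI digestion and capillary electrophoresis; bidirectional fitting versus DMSO baseline.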
Sequence of Paired box protein Pax-6 (Homo sapiens) (P26367 whole entry, looked up): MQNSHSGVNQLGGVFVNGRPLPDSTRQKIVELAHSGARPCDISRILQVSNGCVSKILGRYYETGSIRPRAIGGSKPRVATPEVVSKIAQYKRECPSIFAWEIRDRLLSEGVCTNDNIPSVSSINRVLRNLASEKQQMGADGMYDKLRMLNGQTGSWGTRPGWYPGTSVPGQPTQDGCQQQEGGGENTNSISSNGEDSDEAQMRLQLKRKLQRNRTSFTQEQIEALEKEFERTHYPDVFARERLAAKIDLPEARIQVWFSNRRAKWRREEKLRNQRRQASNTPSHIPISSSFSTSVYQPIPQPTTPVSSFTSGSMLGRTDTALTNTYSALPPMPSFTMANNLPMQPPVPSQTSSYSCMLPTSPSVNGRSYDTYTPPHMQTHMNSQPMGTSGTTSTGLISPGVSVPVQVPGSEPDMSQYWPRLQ

Experiment [3] can be described thus: ATG_PXRE_CIS: Attagene CIS-FACTORIAL HepG2 Assay for human Pregnane X Receptor Element (PXRE) (AID 2282957). The following applies: HepG2 Attagene CIS-FACTORIAL PXRE reporter, mRNA; actives raise or lower the signal. Summed up:
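Multiplexed cis-reporter assay in transiently transfected human HepG2 cells; 24 h chemical exposure. Reporter transcripts quantified by RT-PCR with fluorescent labeling and capillary electrophoresis.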

A short description of experiment [4]: ATG_PPRE_CIS: Attagene CIS-FACTORIAL HepG2 Assay for human Peroxisome Proliferator-activated Response Element (PPRE) (AID 2282958). The following applies: HepG2 PPRE cis-element reporter, Attagene transcription factor profiling; actives raise or lower the signal. Summed up:
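Transcript-level reporter induction in transfected HepG2 cells after 24 h chemical exposure, quantified by fluorescence from RT-PCR products separated by capillary electrophoresis.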

A short description of experiment [5]: ATG_RORE_CIS: Attagene CIS-FACTORIAL HepG2 Assay for human RAR-related Orphan Receptor Element (RORE) (AID 2282959). Particulars: HepG2 Attagene cis-factorial RORE reporter, mRNA; actives raise or lower the signal. An outline of the steps: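 Multiplexed reporter assay measuring mRNA induction from a cis promoter element in transiently transfected HepG2 cells after 24 h treatment. Detection via RT-PCR and capillary electrophoresis fluorescence; DMSO serves as baseline.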

A short description of experiment [6]: ATG_Sox_CIS: Attagene CIS-FACTORIAL HepG2 Assay for human SRY-box transcription factor (SOX) (AID 2282960). Particulars: HepG2 Attagene cis-factorial SOX reporter, mRNA; actives raise or lower the signal. Summed up: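 Cells were transfected with reporter constructs under cis-regulatory promoters, then exposed to chemicals for 24 h. Reporter transcripts were quantified by fluorescence after RT-PCR and capillary electrophoresis; activity was fitted in both directions against DMSO.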

Experiment [7] addresses Transcription factor Sp1 (Homo sapiens) (UniProt P08047). Nature of the experiment: ATG_Sp1_CIS: Attagene CIS-FACTORIAL HepG2 Assay for human Specificity Protein 1 (Sp1) (AID 2282961). The following applies: HepG2 Sp1 cis-reporter transcription, actives raise or lower the signal. Summed up:
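Measures mRNA induction of an Sp1-linked reporter in HepG2 cells 24 h post-dosing. Multiplexed reporters read by RT-PCR and capillary electrophoresis; DMSO serves as negative control and baseline.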

The nature of experiment [8]: ATG_SREBP_CIS: Attagene CIS-FACTORIAL HepG2 Assay for human Sterol Regulatory Element Binding (SREBP) (AID 2282962). The following applies: HepG2 Attagene cis-factorial SREBP reporter, mRNA; actives raise or lower the signal. Summed up:
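HepG2 cells transiently transfected with multiplexed cis-element reporter units report endogenous transcription factor activity. After 24 h of chemical exposure, reporter mRNA was quantified by RT-PCR, 6-FAM labelling, HpaI digestion and capillary electrophoresis; bidirectional fits used DMSO as baseline.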

Experiment [9] addresses Signal transducer and activator of transcription 3 (Homo sapiens) (UniProt P40763). Nature of the experiment: ATG_STAT3_CIS: Attagene CIS-FACTORIAL HepG2 Assay for human Signal Transducer and Activator of Transcription 3 (STAT3) (AID 2282963). The following applies: HepG2, Attagene cis-factorial STAT3 reporter transcription; actives raise or lower the signal. An outline of the steps:
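HepG2 cells transiently transfected with multiple cis-element-driven reporter units report endogenous transcription factor activity. After 24 h compound exposure, reporter mRNA is measured by RT-PCR, 6-FAM labelling, HpaI digestion and capillary electrophoresis. Fitted bidirectionally versus DMSO.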

Experiment [10] in a line: ATG_TA_CIS: Attagene CIS-FACTORIAL HepG2 Assay for human TA Basal Promoter (AID 2282964). Particulars: HepG2 Attagene CIS-factorial TA basal promoter reporter; actives raise or lower the signal. Summed up:
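HepG2 cells transiently transfected with multiplexed cis-promoter reporter units, dosed 24 h. Reporter mRNA measured by RT-PCR, 6-FAM labelling, HpaI digestion and capillary electrophoresis; bidirectional fit versus DMSO baseline, serving as background control.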

Sequence of Transcription factor Sp1 (Homo sapiens) (P08047 whole entry, looked up): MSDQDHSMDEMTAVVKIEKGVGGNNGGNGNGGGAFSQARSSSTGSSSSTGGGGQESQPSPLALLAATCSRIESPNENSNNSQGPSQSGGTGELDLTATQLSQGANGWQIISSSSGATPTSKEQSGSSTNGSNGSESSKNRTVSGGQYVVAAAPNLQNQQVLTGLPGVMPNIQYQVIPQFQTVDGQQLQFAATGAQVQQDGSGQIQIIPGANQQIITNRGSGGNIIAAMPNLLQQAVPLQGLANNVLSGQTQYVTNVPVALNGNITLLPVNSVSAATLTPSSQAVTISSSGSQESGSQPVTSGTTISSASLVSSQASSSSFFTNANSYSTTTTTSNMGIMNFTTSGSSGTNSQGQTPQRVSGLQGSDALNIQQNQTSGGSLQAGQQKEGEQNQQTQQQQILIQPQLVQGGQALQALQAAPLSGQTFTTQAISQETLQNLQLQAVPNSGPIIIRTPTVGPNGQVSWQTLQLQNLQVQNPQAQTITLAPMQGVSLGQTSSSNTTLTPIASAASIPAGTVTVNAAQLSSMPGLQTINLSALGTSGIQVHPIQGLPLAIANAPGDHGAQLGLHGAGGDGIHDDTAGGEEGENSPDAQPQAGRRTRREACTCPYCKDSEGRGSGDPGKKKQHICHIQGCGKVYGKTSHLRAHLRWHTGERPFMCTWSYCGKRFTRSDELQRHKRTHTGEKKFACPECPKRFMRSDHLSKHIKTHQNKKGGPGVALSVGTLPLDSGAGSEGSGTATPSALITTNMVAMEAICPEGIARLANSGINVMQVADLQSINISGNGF
Sequence of Signal transducer and activator of transcription 3 (Homo sapiens) (P40763 whole entry, looked up): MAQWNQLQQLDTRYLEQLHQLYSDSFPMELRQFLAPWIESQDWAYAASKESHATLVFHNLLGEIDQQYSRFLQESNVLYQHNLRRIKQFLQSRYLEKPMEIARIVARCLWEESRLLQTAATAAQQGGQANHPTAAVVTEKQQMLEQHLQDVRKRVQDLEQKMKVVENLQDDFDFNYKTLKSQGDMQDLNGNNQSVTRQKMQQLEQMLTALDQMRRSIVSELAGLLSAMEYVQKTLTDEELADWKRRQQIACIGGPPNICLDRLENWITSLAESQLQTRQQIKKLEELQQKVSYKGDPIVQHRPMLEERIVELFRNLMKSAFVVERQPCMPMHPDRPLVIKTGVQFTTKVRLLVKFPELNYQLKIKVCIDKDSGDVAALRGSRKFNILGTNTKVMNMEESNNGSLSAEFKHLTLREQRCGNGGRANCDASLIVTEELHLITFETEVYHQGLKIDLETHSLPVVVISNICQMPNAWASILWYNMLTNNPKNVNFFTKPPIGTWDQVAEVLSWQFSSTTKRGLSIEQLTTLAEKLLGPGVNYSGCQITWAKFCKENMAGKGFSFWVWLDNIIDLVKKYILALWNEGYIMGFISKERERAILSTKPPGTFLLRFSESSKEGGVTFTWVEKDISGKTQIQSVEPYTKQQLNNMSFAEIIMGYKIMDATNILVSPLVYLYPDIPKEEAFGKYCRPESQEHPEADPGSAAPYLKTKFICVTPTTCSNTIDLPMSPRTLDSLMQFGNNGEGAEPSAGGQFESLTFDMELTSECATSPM

Consider `CCOC(=O)CCC(C)=O`, for which the result in experiment [1], in experiment [2], in experiment [3], in experiment [4], in [5] and in experiment [6] was inactive. In addition, the molecule was classed as inactive in experiment [7], in experiment [8], in experiment [9] and in [10].

Turning to `CC(C)=CCCC(C)O` (stereo not given), the outcome in experiment [1], in [2], in experiment [3], in [4], in [5] and in [6] was inactive. For the same molecule, the outcome in [7], in experiment [8], in experiment [9] and in [10] was inactive.

In the case of `CN(C)C(C)(C)CO`, the outcome in [1], in [2], in experiment [3], in [4], in [5] and in experiment [6] was inactive. Moreover, the call in experiment [7], in [8], in experiment [9] and in [10] was inactive.

For `Brc1ccccn1`, the outcome in experiment [1], in experiment [2], in [3], in experiment [4], in experiment [5] and in experiment [6] was inactive. Also, the molecule was classed as inactive in [7], in experiment [8], in experiment [9] and in experiment [10].

With `C=CCOC(=O)CC(C)C`, the outcome in experiment [1], in experiment [2], in [3], in experiment [4], in experiment [5] and in experiment [6] was inactive. Moreover, the molecule was called inactive in [7], in [8], in experiment [9] and in [10].

On to `CC(C)(C)c1cc(CCC(=O)NCCCCCCNC(=O)CCc2cc(C(C)(C)C)c(O)c(C(C)(C)C)c2)cc(C(C)(C)C)c1O`, for which the result in [1], in experiment [2], in [4], in experiment [5], in experiment [6] and in [7] was inactive. Further, the result in [8], in experiment [9] and in [10] was inactive. The AC50 in [3] is 0.169 µM (active).

For `C=CC(=O)OCC(F)(F)C(F)(F)C(F)(F)C(F)(F)C(F)(F)C(F)(F)C(F)(F)C(F)F`, the result in [1], in [2], in experiment [4], in experiment [5], in experiment [7] and in [8] was inactive. The molecule was called inactive in experiment [9] and in [10]. In addition, the results for the AC50 in [3] and in experiment [6] were 38.3 µM (active) and 271 µM (active), respectively.

Take `CC(C)C(=O)OCc1ccccc1`: the outcome in experiment [1], in [2], in experiment [3], in [4], in experiment [5] and in [6] was inactive. Further, the molecule was called inactive in experiment [7], in experiment [8], in experiment [9] and in experiment [10].

As for `O=C(Cl)c1ccc(Cl)cc1Cl`, the result in [1], in experiment [2], in [4], in experiment [5], in [6] and in [7] was inactive. For the same molecule, the molecule was classed as inactive in experiment [8], in experiment [9] and in [10]. Further, the AC50 in experiment [3] is 27.3 µM (active).

Consider `Nc1cc([N+](=O)[O-])cc(Cl)c1O`, for which the result in [1], in experiment [2], in experiment [4], in experiment [5], in experiment [6] and in experiment [7] was inactive. Besides, the outcome in experiment [8], in experiment [9] and in experiment [10] was inactive. Also, in [3], the AC50 is 5.15 µM (active).

For `CCN(CC)c1ccc(C=O)cc1`, the outcome in [1], in [2], in [4], in experiment [5], in experiment [6] and in experiment [7] was inactive. In addition, the call in experiment [8], in experiment [9] and in experiment [10] was inactive. Moreover, the AC50 in experiment [3] is 27.7 µM (active).

Regarding `O=C1C=CC(=O)N1c1ccc(Cc2ccc(N3C(=O)C=CC3=O)cc2)cc1`, the outcome in [1], in [5], in experiment [6], in [8], in experiment [9] and in [10] was inactive. Also, the AC50 in experiment [2] is 33.4 µM (active); in [3] it was 26.7 µM (active); in experiment [4], 57.2 µM (active); in experiment [7] it was 48.4 µM (active).

Regarding `O=C1OC(=O)c2ccc3c4c(ccc1c24)C(=O)OC3=O`, the outcome in [1], in [2], in experiment [3], in [4], in experiment [5] and in experiment [6] was inactive. For the same molecule, the molecule was called inactive in [7], in experiment [8], in experiment [9] and in experiment [10].

With `O=C(Cl)C(F)(F)C(F)(F)C(F)(F)C(F)(F)C(F)(F)C(F)(F)F`, the outcome in experiment [1], in [2], in [3], in experiment [5], in experiment [6] and in experiment [7] was inactive. Besides, the result in experiment [8], in [9] and in experiment [10] was inactive. In experiment [4], the AC50 was 60.3 µM (active).

For `CC(=O)CCC(C)C`, the outcome in experiment [1], in experiment [2], in experiment [4], in experiment [5], in [6] and in [7] was inactive. Also, the outcome in [8], in [9] and in [10] was inactive. In addition, the AC50 in experiment [3] was 52.9 µM (active).

Regarding `O=C(O)C(F)(F)C(F)(F)C(F)(F)C(F)(F)C(F)(F)C(F)(F)C(F)F`, the result in [1], in experiment [2], in experiment [5], in [6], in experiment [7] and in [9] was inactive. In addition, the molecule was classed as inactive in experiment [10]. Also, the AC50 is 27.6 µM (active) in experiment [3], 46.1 µM (active) in experiment [4] and 63.5 µM (active) in experiment [8].

Turning to `OCC(O)CC(F)(F)C(F)(F)C(F)(F)C(F)(F)C(F)(F)C(F)(F)C(F)(F)C(F)(F)F` (stereo not given), the outcome in [1], in experiment [2], in [3], in [4], in experiment [5] and in [6] was inactive. The call in experiment [7], in [8], in [9] and in experiment [10] was inactive.

For the molecule `Cc1cc(C)c(O)c(C(C)(C)C)c1`, the result in experiment [1], in experiment [2], in experiment [4], in experiment [5], in experiment [6] and in [7] was inactive. In addition, the result in experiment [8], in experiment [9] and in experiment [10] was inactive. The AC50 in experiment [3] was 27.1 µM (active).

With `Cc1cc(O)c(C(C)(C)C)cc1C(C)(C)C`, the result in experiment [1], in experiment [2], in experiment [4], in [5], in [6] and in experiment [9] was inactive. The result in experiment [10] was inactive. The AC50 in experiment [3] was 2.92 µM (active); in experiment [7] it was 11.1 µM (active); in experiment [8], 8.33 µM (active).

On to `CCCCCC/C=C/CCCCCCCC(=O)O`, for which the outcome in [1], in experiment [2], in [3], in experiment [4], in experiment [5] and in experiment [6] was inactive. Further, the call in [7], in [8], in experiment [9] and in [10] was inactive.

Regarding `CC(C)CC=C(C=O)c1ccccc1`, the outcome in experiment [1], in experiment [2], in experiment [4], in experiment [5], in experiment [6] and in [7] was inactive. In addition, the call in [8], in [9] and in experiment [10] was inactive. Also, the AC50 in experiment [3] is 0.956 µM (active).

For `NS(=O)(=O)C(F)(F)C(F)(F)C(F)(F)C(F)(F)C(F)(F)C(F)(F)F`, the result in experiment [1], in [2], in [5], in experiment [6], in [7] and in experiment [8] was inactive. In addition, the call in experiment [9] and in [10] was inactive. The AC50 was 41 µM (active) in experiment [3] and 50.2 µM (active) in experiment [4].

In the case of `Cc1ccc(O)c(-n2nc3ccccc3n2)c1`, the outcome in experiment [1], in experiment [2], in [5], in experiment [6], in experiment [7] and in [8] was inactive. Moreover, the outcome in [9] and in experiment [10] was inactive. Besides, the AC50 in [3] is 12.2 µM (active); in [4], 13.5 µM (active).

Usually AC50 stands for the concentration at which the activity in the assay is half-maximal.
